Drawing on PubChem BioAssay, this text covers composite z-score, composite Z-score and z-score for nine molecules.

The source made the active and inactive calls.

One assay deals with Albumin (Bos taurus) (UniProt P02769). Briefly: compounds binding labelled BSA control protein – biochemical, small-molecule microarray, Alexa647 label, 635/667 nm fluorescence, artefact control for SMM control protein annotation, profiling panel (AID 1118).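 Also: score merges 667 nm emission intensity and signal-to-noise per printed compound spot.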 The note with it: BSA-A647 binding, fluorescence 635 nm, higher = more signal.
Albumin (Bos taurus), sequence (P02769 whole entry, looked up): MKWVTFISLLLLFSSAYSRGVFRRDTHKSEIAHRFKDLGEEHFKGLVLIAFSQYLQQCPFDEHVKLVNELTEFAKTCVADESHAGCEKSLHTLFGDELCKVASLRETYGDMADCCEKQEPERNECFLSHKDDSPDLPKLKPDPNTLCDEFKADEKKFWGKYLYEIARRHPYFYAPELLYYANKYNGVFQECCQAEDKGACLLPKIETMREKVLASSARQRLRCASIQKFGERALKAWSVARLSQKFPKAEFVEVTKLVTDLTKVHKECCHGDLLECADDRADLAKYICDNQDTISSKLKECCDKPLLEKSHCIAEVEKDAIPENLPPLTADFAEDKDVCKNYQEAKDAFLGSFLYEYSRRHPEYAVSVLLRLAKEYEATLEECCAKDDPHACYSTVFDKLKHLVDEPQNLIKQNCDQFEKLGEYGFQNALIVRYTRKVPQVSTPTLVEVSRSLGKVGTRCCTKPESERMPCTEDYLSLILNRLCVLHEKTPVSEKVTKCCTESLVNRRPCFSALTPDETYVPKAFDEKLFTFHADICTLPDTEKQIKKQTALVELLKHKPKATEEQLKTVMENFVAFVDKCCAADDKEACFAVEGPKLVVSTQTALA
Assay [1] is described as follows: probe aXIP binding to arrayed compounds – biochemical, NeuroSMM set, 635/667 nm fluorescence, primary screen (AID 1119).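 Also: probe is the protein aXip251-270 applied at 1 µg/mL to compound-printed slides; binding of probe to printed compounds measured as 667 nm fluorescence plus signal to noise.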 Particulars: small-molecule microarray, higher = more signal, called active from +8 up or from −8 down.
Assay [2] can be described thus: probe aNOTCH3 binding on compound microarray – biochemical, small-molecule microarray, 635/667 nm fluorescence, primary screen (AID 1120).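 Also: probe is a biotin-tagged antibody raised against NOTCH3 rather than NOTCH3 protein; score merges spot fluorescence near 667 nm with spot signal to noise.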 Particulars: higher = more signal.
The nature of assay [3]: probe aNOTCH2 binding on compound microarray – biochemical, small-molecule microarray, 635/667 nm fluorescence, primary screen (AID 1121).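 Also: score merges feature fluorescence read at 667 nm with its signal to noise.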 The note with it: higher = more signal.
Assay [4] addresses Carbonic anhydrase 2 (Homo sapiens) (UniProt P00918). Nature of the assay: compounds binding carbonic anhydrase 2 – biochemical, small-molecule microarray, Alexa647-labelled CAII, profiling panel (AID 1122). The note with it: CAII-A647 binding fluorescence, higher = more signal.
Assay [5] in a line: COS7 lysate on small-molecule microarray, probe aHis, 635 nm (AID 1123).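 Also: z-score combines 667nm fluorescence intensity with signal-to-noise per printed compound spot.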 Particulars: COS7 cell lysate, fluorescence, higher = more signal.
The nature of assay [6]: probe aLAP1 signal on lysate-treated microarray – cell lysate, small-molecule microarray, COS7 lysate, primary screen (AID 1124).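 Also: lysate comes from COS7 cells expressing LAP1 and is applied at 0.3 µg/mL; score merges spot fluorescence near 667 nm with signal-to-noise over triplicate slides.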 The note with it: probe aLAP1, fluorescence, higher = more signal.
Another assay has as its system Sam68 (KHDRBS1). Nature of the assay: compounds binding KHDRBS1 protein – biochemical, small-molecule microarray, 635 nm fluorescence, primary screen (AID 1125).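 Also: score merges 667 nm channel intensity with signal to noise over triplicate slides.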 The note with it: higher = more signal.
In assay [7] the test system is Chordin-like protein 2 (CHRDL2). Briefly: compounds binding chordin-like 2 – biochemical, small-molecule microarray, 635 nm fluorescence, primary screen (AID 1126).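 Also: printed compound slides probed with Chrdl2 protein at 4 µg/mL for 1 h at 4 C; score merges 667 nm emission intensity with signal to noise over three replicate slides.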 The note with it: fluorescence 635 nm, higher = more signal.
Assay [8] concerns the target Concanavalin-A (Canavalia ensiformis) (UniProt P02866). Nature of the assay: compounds binding concanavalin A lectin – biochemical, small-molecule microarray, Alexa647 label, 635 nm, artefact control for SMM control protein annotation, primary screen (AID 1127).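 Also: z combines 667 nm emission intensity with signal-to-noise across three replicate slides.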 The note with it: ConA-A647 binding fluorescence, higher = more signal.
Assay [9] can be described thus: compounds binding Alexa647 anti-His antibody – biochemical, small-molecule microarray, 635 nm fluorescence, artefact control for SMM control protein annotation, primary screen (AID 1128).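 Also: score merges feature fluorescence with signal-to-noise for each printed compound spot.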 The note with it: higher = more signal.
Assay [10] concerns Human papillomavirus type 1a E7 protein (residues 1-88). Briefly: HPV1a E7 small-molecule binders, primary screen, biochemical, small-molecule microarray, residues 1-88, 635 nm (AID 1129). The note with it: small-molecule microarray binding, fluorescence 635 nm; higher = more signal.
The target in assay [11] is Focal adhesion kinase 1 (Homo sapiens) (UniProt Q05397). Nature of the assay: PTK2 protein binding on printed compound slides – biochemical, small-molecule microarray, 635/667 nm fluorescence, BSA, DTT, primary screen (AID 1130).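 Also: composite of spot emission at 667 nm and signal to noise over triplicate slides.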 The note with it: 635 nm fluorescence, higher = more signal.
Focal adhesion kinase 1 (Homo sapiens), sequence (Q05397 whole entry, looked up): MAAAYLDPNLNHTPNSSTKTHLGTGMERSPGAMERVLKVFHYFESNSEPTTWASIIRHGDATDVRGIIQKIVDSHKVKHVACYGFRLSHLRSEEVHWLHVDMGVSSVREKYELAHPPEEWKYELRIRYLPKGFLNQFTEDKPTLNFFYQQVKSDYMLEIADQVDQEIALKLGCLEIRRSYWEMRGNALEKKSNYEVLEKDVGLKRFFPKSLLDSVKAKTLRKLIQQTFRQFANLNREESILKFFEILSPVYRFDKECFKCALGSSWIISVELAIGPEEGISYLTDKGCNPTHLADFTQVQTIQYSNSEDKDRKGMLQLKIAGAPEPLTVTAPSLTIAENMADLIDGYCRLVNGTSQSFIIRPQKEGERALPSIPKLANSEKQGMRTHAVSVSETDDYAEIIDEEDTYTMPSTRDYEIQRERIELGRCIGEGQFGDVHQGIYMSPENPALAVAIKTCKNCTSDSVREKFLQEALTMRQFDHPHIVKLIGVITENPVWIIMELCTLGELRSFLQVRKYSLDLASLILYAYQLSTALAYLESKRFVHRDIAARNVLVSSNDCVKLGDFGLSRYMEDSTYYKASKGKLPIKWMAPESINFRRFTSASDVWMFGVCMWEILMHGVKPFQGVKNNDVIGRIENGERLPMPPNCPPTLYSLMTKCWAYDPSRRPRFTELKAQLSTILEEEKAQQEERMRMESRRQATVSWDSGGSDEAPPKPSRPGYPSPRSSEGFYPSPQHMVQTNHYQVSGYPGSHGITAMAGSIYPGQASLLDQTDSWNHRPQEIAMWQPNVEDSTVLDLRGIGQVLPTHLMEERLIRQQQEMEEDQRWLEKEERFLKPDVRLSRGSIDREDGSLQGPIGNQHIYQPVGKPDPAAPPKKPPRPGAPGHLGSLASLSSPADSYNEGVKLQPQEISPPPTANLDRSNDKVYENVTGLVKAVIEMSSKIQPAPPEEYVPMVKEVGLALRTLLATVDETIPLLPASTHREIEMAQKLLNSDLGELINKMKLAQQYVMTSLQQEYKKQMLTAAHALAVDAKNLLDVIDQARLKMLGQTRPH
Assay [12] deals with Fibrinogen (Alexa647-labelled). Nature of the assay: Alexa647-fibrinogen binding to printed small molecules – biochemical, small-molecule microarray, 635/667 nm fluorescence, artefact control for SMM control-protein annotation, profiling panel (AID 1131).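 Also: z-score merges 667 nm fluorescence with per-spot signal-to-noise over triplicate slides.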 The note with it: fibrinogen-A647 binding fluorescence, higher = more signal.
The target of assay [13] is Follistatin (Homo sapiens) (UniProt P19883). Nature of the assay: FST protein binding to printed compounds – biochemical, small-molecule microarray, 635/667 nm fluorescence, primary screen (AID 1132). Particulars: 635 nm fluorescence, higher = more signal.
Follistatin (Homo sapiens), sequence (P19883 whole entry, looked up): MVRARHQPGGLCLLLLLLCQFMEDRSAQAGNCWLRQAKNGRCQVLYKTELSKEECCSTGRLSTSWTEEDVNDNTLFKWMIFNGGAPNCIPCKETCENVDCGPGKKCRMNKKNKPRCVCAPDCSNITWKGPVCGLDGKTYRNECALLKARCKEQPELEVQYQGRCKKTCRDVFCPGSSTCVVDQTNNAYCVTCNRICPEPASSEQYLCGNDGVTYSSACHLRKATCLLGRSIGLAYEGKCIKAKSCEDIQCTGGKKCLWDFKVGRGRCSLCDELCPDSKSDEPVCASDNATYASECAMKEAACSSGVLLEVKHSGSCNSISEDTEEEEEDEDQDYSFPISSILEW
For assay [14], the target named is Fibroblast growth factor 2 (Homo sapiens) (UniProt P09038). Nature of the assay: basic fibroblast growth factor binding to printed compounds – biochemical, small-molecule microarray, 635/667 nm fluorescence, primary screen (AID 1133). Particulars: FGF2, fluorescence 635/667, higher = more signal.
Fibroblast growth factor 2 (Homo sapiens), sequence (P09038 whole entry, looked up): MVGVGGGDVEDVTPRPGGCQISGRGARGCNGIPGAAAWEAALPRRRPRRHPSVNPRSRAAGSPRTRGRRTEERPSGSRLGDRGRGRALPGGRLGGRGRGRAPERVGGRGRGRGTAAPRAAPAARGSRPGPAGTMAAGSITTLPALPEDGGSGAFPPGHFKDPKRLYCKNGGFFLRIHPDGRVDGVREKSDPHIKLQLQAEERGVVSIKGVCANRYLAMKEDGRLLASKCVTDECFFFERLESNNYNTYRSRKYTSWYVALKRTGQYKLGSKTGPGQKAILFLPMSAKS
Assay [15] in a line: JC-1 mitochondrial potential readout, lung cancer cells – cell-based, A549, JC-1 fluorescence, basal, 24 h, 100 nL, profiling panel (AID 1138).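 Also: A549 lung adenocarcinoma cells under basal conditions with no added stimulus; test concentration not given here.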 The note with it: higher = more signal.
A further assay has as its system Lefty1. Nature of the assay: Lefty1 protein binding to printed compounds – biochemical, small-molecule microarray, 635/667 nm fluorescence, primary screen (AID 1139). Particulars: fluorescence 635/667, higher = more signal.
The subject of assay [16] is wheat germ agglutinin (Triticum aestivum), Alexa647-labelled. Nature of the assay: Alexa647-WGA lectin binding to printed small molecules – biochemical, small-molecule microarray, 635/667 nm fluorescence, artefact control for SMM control-protein annotation, profiling panel (AID 1140).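 Also: score merges 667 nm feature emission with signal to noise over triplicate slides.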 The note with it: WGA-A647 binding, 635 nm fluorescence, higher = more signal.
Assay [17] has as its target Luciferin 4-monooxygenase (Photinus pyralis) (UniProt P08659). Nature of the assay: inhibition of purified Photinus pyralis luciferase – biochemical, luminescence, purified enzyme, 2006 set, primary screen (AID 1141).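 Also: cell-free assay with purified firefly luciferase at 100 ng per well in PBS; test concentration not given here.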 The note with it: purified firefly luciferase, SteadyGlo luminescence, 30 min; higher = more signal, called active from +8 up or from −8 down.

Concanavalin-A (Canavalia ensiformis), sequence (P02866 whole entry, looked up): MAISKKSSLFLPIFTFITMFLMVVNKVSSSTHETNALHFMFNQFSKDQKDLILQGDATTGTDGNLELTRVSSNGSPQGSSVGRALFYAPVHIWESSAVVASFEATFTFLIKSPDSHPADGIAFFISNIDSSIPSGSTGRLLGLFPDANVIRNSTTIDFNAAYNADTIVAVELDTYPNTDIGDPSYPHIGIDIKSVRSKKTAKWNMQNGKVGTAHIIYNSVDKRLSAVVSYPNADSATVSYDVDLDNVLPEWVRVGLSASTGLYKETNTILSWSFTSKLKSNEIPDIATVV
Luciferin 4-monooxygenase (Photinus pyralis), sequence (P08659 whole entry, looked up): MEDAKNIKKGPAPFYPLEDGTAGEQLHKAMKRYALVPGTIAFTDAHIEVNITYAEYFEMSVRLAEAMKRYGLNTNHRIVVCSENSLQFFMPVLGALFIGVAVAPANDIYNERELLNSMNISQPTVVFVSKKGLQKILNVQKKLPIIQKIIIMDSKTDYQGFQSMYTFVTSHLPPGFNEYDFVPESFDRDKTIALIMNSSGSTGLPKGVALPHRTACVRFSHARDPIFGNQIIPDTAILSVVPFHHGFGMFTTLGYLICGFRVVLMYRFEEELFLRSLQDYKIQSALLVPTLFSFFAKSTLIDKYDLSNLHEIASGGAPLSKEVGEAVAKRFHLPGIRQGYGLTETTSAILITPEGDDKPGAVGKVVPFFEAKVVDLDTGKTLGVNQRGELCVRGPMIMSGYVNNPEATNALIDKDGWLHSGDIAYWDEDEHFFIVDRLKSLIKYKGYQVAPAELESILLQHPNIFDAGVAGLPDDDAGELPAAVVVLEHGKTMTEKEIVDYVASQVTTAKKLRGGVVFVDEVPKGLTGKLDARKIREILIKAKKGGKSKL

In the case of `COc1ccc(CCNC(=O)[C@@]2(Sc3ccc(C)cc3)CC(=O)N(C(C)C)[C@@H]2c2ccc(CO)cc2I)cc1`, the composite z-score was -0.235 in the assay with Albumin (Bos taurus); -0.0647 in [2]; 0.0118 in assay [3]; 0.304 in assay [4]; 1.04 in assay [5]; 0.648 in [6]. Besides, the composite z-score in the assay on Sam68 (KHDRBS1) was 0.0063; in [7], -0.578; in assay [8], -0.613; in assay [9], 0.622; in [10] it was 0.178; in [11], 0.0367. Besides, the composite z-score was 0.144 in assay [12]; -0.147 in assay [13]; -0.172 in assay [14]; -0.979 in the assay on Lefty1; -0.258 in [16]. The composite Z-score in assay [1] is -0.174 (inactive). The z-score in assay [15] is 0.968; in assay [17], -0.436 (inactive).
As to `C=C(/C(=C/C[C@H](OC(C)=O)c1ccc(CO)o1)c1cc(C(=O)OC)ccc1OC)C(C)C`, the composite z-score with Albumin (Bos taurus) was 0.222; in assay [2] it was -0.0328; in assay [3], -0.148; in assay [4], 0.646; in assay [5], 0.356; in assay [6] it was -0.185. In addition, the composite z-score was 0.271 in the assay with Sam68 (KHDRBS1); -0.649 in [7]; -0.237 in assay [8]; -0.978 in assay [9]; -0.184 in [10]; -0.0384 in assay [11]. Moreover, the composite z-score in assay [12] was -1.25; in assay [13] it was 0.467; in assay [14] it was 0.539; in the assay on Lefty1, 0.864; in [16], -1.24. In assay [1], the composite Z-score was 0.72 (inactive). Further, the z-score in assay [15] was -0.483; in [17], -1.33 (inactive).
Turning to `C=CCNC(=O)[C@@H]1[C@H]2C(=O)O[C@H](c3ccccc3)[C@H](c3ccccc3)N2[C@H](c2ccc(OCCO)cc2)[C@@]12C(=O)Nc1ccc(C#CCC(C(=O)OC)C(=O)OC)cc12`, the composite z-score worked out at 0.64 in the assay with Albumin (Bos taurus); 0.277 in assay [2]; 0.0302 in [3]; 0.641 in [4]; 2 in assay [5]; 0.978 in assay [6]. The composite z-score is 1.29 in the assay on Sam68 (KHDRBS1); 0.392 in assay [7]; 1.16 in assay [8]; 2.67 in [9]; 1.2 in [10]; 0.913 in assay [11]. Also, the composite z-score in [12] was determined as 0.641; in [13] it was 0.85; in assay [14], 0.582; in the assay on Lefty1, 0.728; in [16], 1.25. Besides, the composite Z-score in assay [1] is 0.788 (inactive). The z-score in assay [15] was -0.21; in assay [17], -1.08 (inactive).
For `O=C1N[C@@H](Cc2ccccc2)C(=O)N2[C@@H]1C[C@@H](C(=O)O)[C@H]2c1cccc(OCCO)c1`, the composite z-score with Albumin (Bos taurus) is 0.0429; in assay [2], -0.0362; in assay [3], -0.124; in assay [4] it was 0.733; in [5], 0.514; in [6] it was 0.256. For the same molecule, the composite z-score was found to be 1.22 with Sam68 (KHDRBS1); 0.992 in assay [7]; 0.311 in [8]; 3.3 in [9]; 1.03 in assay [10]; 0.27 in [11]. For the same molecule, the composite z-score was 0.56 in [12]; 1.38 in [13]; 1.43 in assay [14]; 1.49 in the assay on Lefty1; 0.552 in assay [16]. Besides, the composite Z-score in [1] is 0.108 (inactive). For the same molecule, the z-score in assay [15] is 0.849; in assay [17], -1.91 (inactive).
`COC(=O)[C@@]1(Cc2ccccc2)N=C(c2ccc(OCCCO)cc2)O[C@H]1c1ccccc1`: the composite z-score was 0.103 with Albumin (Bos taurus); -0.17 in assay [2]; -0.0179 in [3]; 0.624 in assay [4]; 2.76 in assay [5]; 1.07 in [6]. For the same molecule, the composite z-score was -0.0634 with Sam68 (KHDRBS1); 0.0607 in [7]; 0.889 in assay [8]; 2.44 in [9]; 1.2 in assay [10]; 0.428 in [11]. The composite z-score in assay [12] was -0.381; in assay [13], 0.385; in [14] it was 1.65; in the assay with Lefty1 it was -0.63; in assay [16], 0.609. The composite Z-score in [1] was 0.216 (inactive). Moreover, the z-score in assay [15] was -0.56; in assay [17], -5.51 (inactive).
As for `Cc1nc2cc(Br)ccc2c(=O)o1`, the composite z-score with Albumin (Bos taurus) was 0.367; in [2] it was -0.013; in assay [3], -0.124; in [4] it was 0.633; in [5], 0.495; in assay [6] it was 0.108. The composite z-score with Sam68 (KHDRBS1) stood at 0.384; in assay [7], 0.126; in assay [8], 0.724; in assay [9], 0.302; in assay [10] it was 0.628; in assay [11], 0.201. The composite z-score in assay [12] is 0.0814; in assay [13], 0.657; in assay [14] it was -0.0519; in the assay with Lefty1, 0.328; in assay [16] it was 0.536. Also, the composite Z-score in assay [1] is 0.239 (inactive). Besides, the values for the z-score in [15] and in [17] were 0.0359 and 1.16 (inactive), respectively.
In the case of `C=CCNC(=O)[C@@H]1[C@H]2C(=O)O[C@H](c3ccccc3)[C@H](c3ccccc3)N2[C@H](c2ccc(O)cc2)[C@@]12C(=O)Nc1ccc(C#CCNC(N)=O)cc12`, the composite z-score is 0.118 with Albumin (Bos taurus); -0.169 in assay [2]; -0.166 in assay [3]; 0.352 in assay [4]; 0.636 in [5]; 0.73 in assay [6]. Also, the composite z-score was 0.512 in the assay on Sam68 (KHDRBS1); -0.671 in [7]; 0.0889 in [8]; -0.22 in assay [9]; -0.222 in [10]; 0.186 in assay [11]. The composite z-score was -0.609 in assay [12]; 0.842 in assay [13]; -0.598 in assay [14]; 0.538 in the assay with Lefty1; 0.414 in assay [16]. For the same molecule, the composite Z-score in assay [1] is 0.0219 (inactive). Moreover, the figures for the z-score in [15] and in assay [17] were -1.27 and -0.895 (inactive), respectively.
On to `O=C1O[C@H](c2ccccc2)[C@H](c2ccccc2)N2[C@H]1[C@@H](C(=O)N1CCCCCCC1)[C@]1(C(=O)Nc3ccc(C#CC4=CCCCC4)cc31)[C@H]2c1ccc(OCCO)cc1`, for which the composite z-score with Albumin (Bos taurus) was found to be 0.833; in [2], 2.11; in assay [3] it was 1.05; in assay [4], 0.837; in assay [5], 3.66; in assay [6], 1.3. In addition, the composite z-score in the assay with Sam68 (KHDRBS1) was 1.25; in assay [7] it was 1.48; in assay [8], 1.15; in assay [9], 2.15; in assay [10] it was 1.26; in assay [11], 3.18. Moreover, the composite z-score in assay [12] turned out to be 0.9; in assay [13] it was 1.49; in [14], 0.833; in the assay on Lefty1, 1.65; in [16], 1.47. The composite Z-score in assay [1] is 7.2 (inactive). Moreover, the z-score was -1.3 in assay [15] and -1.2 (inactive) in assay [17].
As for `COc1ccc([Si](C)(C)[C@H]2[C@H](CCO)O[C@@]3(C(=O)N(Cc4ccc(N(C=O)c5ccccc5)cc4)c4ccccc43)[C@@H]2C)cc1`, the composite z-score with Albumin (Bos taurus) is 0.598; in assay [2], -0.127; in assay [3] it was -0.164; in assay [4] it was -0.0062; in assay [5], 0.407; in assay [6], -0.33. The composite z-score was -0.852 in the assay with Sam68 (KHDRBS1); -0.957 in assay [7]; 0.538 in [8]; 0.841 in assay [9]; 0.179 in assay [10]; 0.114 in assay [11]. The composite z-score was -0.568 in assay [12]; 0.191 in assay [13]; -0.408 in assay [14]; 0.151 in the assay with Lefty1; 0.655 in assay [16]. The composite Z-score in assay [1] is -0.12 (inactive). The z-score in assay [15] was 0.357; in [17] it was 0.221 (inactive).
